Source: PubChem
RMI-FANCM inh: blocks RMI1/RMI2 complex binding to FANCM MM2 peptide; Fluorescence polarization, RMI core complex with F-MM2 peptide; active compounds read low; FP signal (polarization) at 33 µM; actives 0.58% (n = 70,000); AID 1159607; in the data active = FP signal below about 40
* marks the source's active call; other numbers are inactive results; ! = repeats disagree. Shown is part of a subset that was picked to be rich in hits.

SMILES | RMI-FANCM inh
COc1ccc(C(=O)N/N=C\c2c(C)nn(-c3ccccc3)c2N2CCCCC2)cc1OC | 57
CC1(C)CC(=O)C2=C(C1)Nc1[nH]c(=S)[nH]c(=O)c1C2c1ccc2c(c1)OCO2 (stereo not drawn) | 52
CCCN1CCCc2cc(CCNS(=O)(=O)CC(C)C)ccc21 | 88
CCOC(=O)N1CCc2c(sc(N)c2-c2nc3ccccc3s2)C1 | 76
CN1CCN(CC(=O)Nc2ccc(F)cc2F)CC1 | 56
NC(=O)c1ccsc1NC(=O)c1cc(-c2ccccc2)nc2ccccc12 | 61
CN1CCN2c3ncccc3Cc3ccccc3C2C1 (stereo not drawn) | 57
O=C(Nc1nc(-c2ccc(Br)cc2)cs1)c1ccc(Oc2ccc(C(=O)Nc3nc(-c4ccc(Br)cc4)cs3)cc2)cc1 | 58
O=C(Nc1nc(-c2ccc(Br)s2)cs1)c1ccc2ncsc2c1 | 26*
O=C(CCCSc1ccc(NC(=O)c2ccc(F)cc2)nn1)Nc1ccncc1 | 64
CCc1nnc(NC(=O)CCN2C(=O)/C(=C\c3ccco3)SC2=S)s1 | 65
Cc1ccccc1-c1nc(NC(=O)CSc2ncnc3sc(C)c(C)c23)ns1 | 78
COc1cc(NC(=O)CSc2nccn3nc(-c4ccc(F)cc4)cc23)cc(OC)c1OC | 88
Cc1ccc(CNC(=O)c2sc(=S)n(-c3ccc(C)cc3)c2N)cc1 | 63
Cc1[nH]n(C)c(=O)c1N=Nc1ccc2c(c1)COCO2 | 49
NC(=O)c1cccc(C(N)=O)c1F | 57
CN1CCCN(C(c2ccccc2)c2ccc(Cl)cc2)CC1 (stereo not drawn) | -4*
Cc1ccc(-c2csc(NC(=O)c3ccc([N+](=O)[O-])s3)n2)cc1 | 55
COc1cc(C(=O)Nc2ccc3c(c2)CCCN3C(=O)c2cccs2)c([N+](=O)[O-])cc1OC | 55
COc1ccc(CCNC(=O)CSc2ncnc3[nH]ncc23)cc1OC | 55
COc1ccc2nc(-c3ccc(OC)c(NC(=O)c4ccccc4C)c3)cn2n1 | 73
COc1ccc(/C=N/Nc2nc3ccccc3nc2/C=C/c2cccs2)cc1 | 49
Cc1cc(F)ccc1S(=O)(=O)NCC(c1ccsc1)N1CCc2ccccc2C1 (stereo not drawn) | 77
CCCN1CCCc2cc(CCNC(=O)OCC)ccc21 | 31*
Cc1ccc(-c2csc(-c3nnn(-c4ccccc4)c3C)n2)c(C)c1 | 71
SMILES | RMI-FANCM inh
Cc1ccsc1C1C2=C(CCCC2=O)Nc2c1c(=O)n(C)c(=O)n2C (stereo not drawn) | 55
CCNc1nc(SCC(=O)NC(=O)Nc2ccccc2)nc2sc3c(c12)CCN(C)C3 | 33*!
CCOC(=O)c1ccc(NC(=O)c2cc(C)no2)cc1 | 75
CCOc1cccc2c1Oc1[nH]c(-c3cccc(OC)c3O)nc(=S)c1C2 | 12*
CS(=O)(=O)c1cccc(C(=O)Nc2ccc3sccc3c2)c1 | 52
CN1C(=O)/C(=C\C=C\c2ccccc2)SC1=S | 59
COc1ccc(-n2ccnc(SCc3cccc([N+](=O)[O-])c3)c2=O)cc1Cl | 69
N/C(CC(=O)Nc1ccc(F)c(F)c1F)=N/O | 35*
Nc1ccc(C(=O)O)c2c(C(=O)O)cccc12 | 19*
CCCN1CCCc2cc(CCNC(=O)C(=O)NC(C)C)ccc21 | 67
COc1ccc(C(=O)Nc2nc(-c3cc4cc(OC)ccc4o3)cs2)cc1 | 65
O=C(Cn1nc(S(=O)(=O)c2ccccc2)ccc1=O)Nc1ccc(Br)cc1F | 64
Cc1nc(-c2ccnc(=S)[nH]2)cs1 | 57
O=C(CCSCc1ccc([N+](=O)[O-])cc1)OCC(=O)c1ccccc1 | 62
Cc1ccc(-n2nc3c(c2NC(=O)c2ccccc2Br)CSC3)c(C)c1 | 63
CCC(C)(C)C1CCc2sc3ncnc(N=Nc4c(O)[nH]c5ccccc45)c3c2C1 (stereo not drawn) | 63
O=C(/C=C/c1ccc(Cl)cc1Cl)C1=C(O)c2ccccc2C1=O | -25
COc1ccc(NC(=O)Cc2cn(Cc3ccccc3)c3ccccc23)cc1OC | 72
COc1ccc(N2CCN(C(=O)C34CCC(C)(C(=O)C3)C4(C)C)CC2)cc1 (stereo not drawn) | 63
CCn1nccc1C(=O)N=c1sc2c(C)ccc(OC)c2n1C | 69
CN=C1SC(CC(=O)O)C(=O)N1C (stereo not drawn) | 54
COc1ccc(Cc2nc3ccccc3[nH]2)cc1 | 62
CCOC(=O)c1ccc(N=Cc2ccc(OC(=O)c3ccc(F)cc3)c(OC)c2)cc1 | 60
COC(=O)c1scc(S(=O)(=O)C(C)C)c1N/N=C(/C#N)C(=O)c1ccccc1 | 59
CC(C)(C)NC(=O)CSc1nc2c(cnn2-c2ccc(Cl)cc2)c(=O)[nH]1 | 67
SMILES | RMI-FANCM inh
C[N+](C)(C)CCSSCC[N+](C)(C)C | 59
CCN(CC)c1ccc(C=Nc2sc(C)c(C)c2C#N)cc1 | 68
O=C1c2c(O)ccc([N+](=O)[O-])c2C(=O)c2c(O)ccc([N+](=O)[O-])c21 | -25*
Cc1ccc(N2CCN(S(=O)(=O)c3cc(Cl)ccc3Cl)CC2)c(C)c1 | 64
O=c1cc(-c2ccccc2)oc2cc(O)cc(O)c12 | 55
O=C(/C=C/c1ccc(-c2cccc(Br)c2)o1)c1ccco1 | 77
O=C(Nc1ccc(S(=O)(=O)Nc2ncccn2)cc1)c1cnc2n(c1=O)CCS2 | 20*
CCOC(=O)OCCN1C(=O)c2cccc3c(Br)ccc(c23)C1=O | 59
CCOc1ccc(-c2csc(N/N=C\c3ccc(OC)c(OC)c3)n2)cc1 | 16*
COc1ccc(NC(=O)CSc2ncc(CO)n2CC(=O)NC(C)C)cc1OC | 59
Cc1csc(C(=O)NCC(=O)NNS(=O)(=O)c2ccc(F)cc2)c1 | 61
CC(C)Oc1ccccc1Oc1ccc(N)cn1 | 50
COc1ccc(N2C(=O)C3C4C=CC(O4)C3C2=O)cc1 (stereo not drawn) | 56
CCOc1ccc(-c2ccc(=O)n(CCCC(=O)NCc3ccc(F)cc3)n2)cc1 | 73
Cc1cccc(N2C(=O)/C(=C/C=C/c3ccco3)SC2=S)c1C | 9*
Cc1sc2sc(-c3ccccc3)c(N)[n+]2c1C | 72
Oc1ccccc1C=Nc1ccccc1SCc1csc(-c2ccc(Cl)cc2)n1 | 50
O=C(Nc1ccc(-c2ccc(N3CCOCC3)nn2)cc1)c1ccccc1Br | 55
CC1CCc2nc(NC(=O)c3ccc(S(=O)(=O)N4CCCCC4)cc3)sc2C1 (stereo not drawn) | 72
COc1ccc(-c2nn(-c3ccccc3)cc2CN(Cc2ccccc2)C(=O)/C=C/C(=O)O)cc1 | 61
CCCCc1ccc(NC(=O)CSc2nnc(-c3ccccc3OC)n2N)cc1 | 55
COC(=O)c1sccc1N/N=C(\C#N)C(=O)c1ccc(Cl)cc1 | 58
O=C1c2ccccc2C(=O)c2c1ccc(O)c2O | 53
COc1ccc(-c2ccc(N3CCN(S(=O)(=O)c4cccs4)CC3)nn2)cc1OC | 63
COc1ccc(-c2c3c(nc4sc(C(=O)Nc5ccc(F)cc5)c(N)c24)CC(C)(C)CC3=O)cc1 | 70
SMILES | RMI-FANCM inh
CCCN1CCCc2cc(CCNS(=O)(=O)c3ccc(OC)c(Cl)c3)ccc21 | 82
O=c1ccc2cc(O)c(O)cc2o1 | 41
COC(=O)c1c(C)[nH]c(C(=O)CN2CCCCCC2)c1C | 6*
CC(C)C(=O)Nc1ccc(C(=O)NCCNS(=O)(=O)/C=C/c2ccccc2)cc1 | 63
OCCN=Cc1cc(Cl)cc(Cl)c1O | 36
O=c1cc(O)n(Cc2ccco2)c(=S)[nH]1 | 26*
CCOC(=O)CCC(=O)O[C@H]1[C@H](O[C@@H]2[C@@H](C)[C@H](O[C@H]3C[C@@](C)(OC)[C@@H](O)[C@H](C)O3)[C@@H](C)C(=O)O[C@H](CC)[C@@](C)(O)[C@H](O)[C@@H](C)C(=O)[C@H](C)C[C@@]2(C)O)O[C@H](C)C[C@@H]1N(C)C | -23*
Fc1ccc(C(c2ccc(F)cc2)N2CCN(C/C=C/c3ccccc3)CC2)cc1 | 24*!
C(=N/Nc1nc2ccccc2s1)/c1ccco1 | 61
